Drawing on ChEMBL document CHEMBL4513216, “Probing the Open Global Health Chemical Diversity Library for Multistage-Active Starting Points for Next-Generation Antimalarials” (ACS Infect Dis, 2020), this text covers INHIBITION for 65 molecules.

Molecules are shown by their SMILES. The campaign covered roughly 65,000 compounds. About 2,100 (3.2%) showed an effect of 50% or more. The median lay at about -52%. The list comes from a sample in which strong results are over-represented; it also holds similar structures and randomly drawn compounds.

The subject of this test is Plasmodium falciparum. Put plainly: Screen against P. falciparum Asexual Blood Stage (ABS), at 5uM. It is filed as functional, Dd2. As to conditions: tested at 5 uM.
Take `Cn1ccc(NC(=O)CN2C[C@@H]3CC[C@H]2CN(Cc2ccccn2)C3)n1`: the INHIBITION is recorded as -21.7%.

In the case of `CNS(=O)(=O)CCCN1CCCCCC1c1ccc(C)o1` (stereo not given), the INHIBITION worked out at 10.3%.

As to `Cc1ccc(S(=O)(=O)c2ncccc2CN2CCN(CCO)CC2)cc1`, the INHIBITION is recorded as -44.3%.

For `O=C(COc1coc(CN2CCOCC2)cc1=O)Nc1ccc(Cl)cc1`, the INHIBITION is -117%.

Take `CCN1CCCC(CNC(=O)C2(c3cccc(Cl)c3)CC2)C1` (stereo not given): the INHIBITION was 69.7%.

With `Nc1ncccc1C(=O)NCc1cccc(Cl)c1`, the INHIBITION is recorded as -96.4%.

For `Cc1cccc(CSc2ncc(Br)c(C(=O)O)n2)c1`, the INHIBITION was -52.3%.

Regarding `COC[C@]1(O)CCN(C2CCN(c3ccc(Cl)cc3)CC2)CC1(C)C`, the INHIBITION is 34.4%.

Turning to `Cc1cccc(C2(C(=O)NCC3CN(C)CCO3)CC2)c1` (stereo not given), the INHIBITION is listed as 0.579%.

On to `O=C(O)[C@@H]1CN(C(=O)Cc2ccccc2Cl)C[C@H]1C1CC1`, for which the INHIBITION is on record as -94%.

For `CCOc1ccccc1CNC(=O)N1CCC(n2cncn2)CC1`, the INHIBITION is recorded as -19.1%.

Turning to `CCc1cc(=O)[nH]c(-n2nc(C3CC3)cc2NC(=O)C2CC2)n1`, the INHIBITION is -66.5%.

In the case of `CCOc1ccc(CSC(C)c2nc(C)no2)nc1` (stereo not given), the INHIBITION is on record as -173%.

Regarding `OC1(CN2CCC(Oc3cccnc3)CC2)CNCCOC1` (stereo not given), the INHIBITION is given as -73.6%.

For the molecule `O=C1CC2(CCN(CC3CCOC3)CC2)c2ccccc2N1CC1CC1` (stereo not given), the INHIBITION is recorded as 12.4%.

Consider `COCCO[C@H]1CCN(Cc2ccoc2)[C@H]1Cc1cccnc1`, for which the INHIBITION is reported as -10.4%.

In the case of `CN(CCCc1cc(-c2ccc(F)cc2)n(C)n1)CC(=O)NC(N)=O`, the INHIBITION was -152%.

Take `CN(C(=O)CN1CCOC(Cn2cccn2)C1)c1nccs1` (stereo not given): the INHIBITION is recorded as -24.5%.

As for `CCn1cc(NC(=O)C2CCN(Cc3nc(C(C)C)no3)CC2)cn1`, the INHIBITION is -86%.

Consider `Cc1cc(-n2cccn2)ccc1CN1C[C@@H](CN(C)C)[C@@H](CO)C1`, for which the INHIBITION is reported as 51.7%.

Take `COCc1ncc(CN2CC[C@@H](NC(=O)c3cccnc3)[C@H](O)C2)cn1`: the INHIBITION came out at -35.5%.

As for `CCOCC1CN(C(=O)C2=CCCC2)Cc2cnn(C)c21` (stereo not given), the INHIBITION turned out to be -16.8%.

On to `O=C1Nc2ccccc2CN(CC2CC2)C12CCNC2` (stereo not given), for which the INHIBITION amounted to -2.03%.

`CCOC1(C)C(=O)c2ccccc2N1Nc1ccccc1C(=O)CC` (stereo not given): the INHIBITION is recorded as -50.6%.

Regarding `CCC(O)(CNCc1ncc[nH]1)c1ccc(Br)cc1` (stereo not given), the INHIBITION is 67.5%.

As for `CC(C)[C@@H]1CN(CCOc2ccccc2)C[C@H]1NS(=O)(=O)N(C)C`, the INHIBITION was 40.3%.

With `Brc1cc2c(cc1CN1CCC(N3CCCCC3)CC1)OCCO2`, the INHIBITION was 61.5%.

Regarding `COc1ccc(CN2C[C@@H]3CN(Cc4ccncc4)C[C@@H]3C2=O)cc1`, the INHIBITION is -48%.

Take `Cc1cc(-c2cnc(NC3CC3)nc2-c2ccoc2C)on1`: the INHIBITION is given as -62%.

On to `CN(C)C(=O)CN1CCCC(c2nccnc2-c2cccc(Cl)c2)C1` (stereo not given), for which the INHIBITION is on record as 6.94%.

In the case of `CSc1nccc(N2CCC(NCc3ccc4c(c3)OCO4)CC2)n1`, the INHIBITION stood at 51.4%.

`COc1ccc(-n2cccn2)c(CN2CCC3(CCCNC3)C2)c1` (stereo not given): the INHIBITION amounted to 68.3%.

For `COc1ccccc1CCNC(=O)CN1CCCC1c1noc(C)n1` (stereo not given), the INHIBITION was -3.9%.

As for `CN1CCCCc2c1nc1c(c2N)CCCC1`, the INHIBITION worked out at 63.8%.

Consider `CN(C)c1ccc(C(CNS(=O)(=O)c2cccs2)N2CCCC2)cc1` (stereo not given), for which the INHIBITION was determined as 54.2%.

Regarding `Cc1ccc2cccc(S(=O)(=O)N(C)C3CCCN(C)C3)c2n1` (stereo not given), the INHIBITION was 33.8%.

`NCc1ccnc(Oc2ccc(F)cc2)c1`: the INHIBITION was -151%.

Regarding `CC(C)NC(=O)[C@H]1C[C@H]2OCC[C@H]2N(Cc2ccc3ccccc3n2)C1`, the INHIBITION is given as 3.39%.

For the molecule `CN(C)c1nc2c(c(N(C)Cc3n[nH]c4c3CCCCC4)n1)CCNC2`, the INHIBITION was 40%.

Regarding `Cc1ccc(CN(Cc2ccncc2)C2CC(C)(C)NC(C)(C)C2)o1`, the INHIBITION was determined as 66.9%.

In the case of `CCc1cnc(N)nc1NCCN1CCCCC1`, the INHIBITION worked out at 51.1%.

As to `Cc1ncc(CN2CCc3nc4cc(C(C)(C)C)nn4c(O)c3C2)n1C`, the INHIBITION came out at -104%.

Turning to `COc1cc(C(=O)N2CC3(CCNCC3)c3cc(Cl)ccc32)ccn1`, the INHIBITION was found to be 65.4%.

As for `COc1c(CNC2CCCc3ccccc32)c(C)nn1C` (stereo not given), the INHIBITION was 3.18%.

As for `CC(C)Nc1ncnc2c1CCN(C(=O)c1ccncc1F)CC2`, the INHIBITION is reported as -7.41%.

With `CC1CCCN(CCNC(=O)c2ccn(-c3ccccc3)n2)C1` (stereo not given), the INHIBITION was found to be 50.8%.

Consider `Cc1ccc(-c2nnc(CN3CCc4nn(C)c(=O)cc4C3)o2)cc1`, for which the INHIBITION is on record as -38.4%.

Regarding `Fc1ccccc1-c1nccnc1C1CCCNC1` (stereo not given), the INHIBITION was found to be 10.7%.

On to `CC(C)(C)n1ncc(NCc2ccccc2)c(Cl)c1=O`, for which the INHIBITION is reported as -43.4%.

Take `CC(C)NC(=O)C1(CC2CC(c3ccc(F)cc3)=NO2)CCNCC1` (stereo not given): the INHIBITION is given as -90.4%.

Regarding `Cn1ccnc1CN1CCC2(CC1)CC(Oc1cccnc1)C2`, the INHIBITION is listed as -85.4%.

As for `Nc1ccc(-c2cc(O)cc(CCC3CCCCN3)c2)cn1` (stereo not given), the INHIBITION was -92.8%.

For the molecule `Cn1nc(C2CCCN(Cc3ccccc3)C2)c2nccnc21` (stereo not given), the INHIBITION amounted to -26.5%.

Turning to `Fc1ccc(N2CCCN(c3ccc(Cn4ccnc4)cn3)CC2)cc1`, the INHIBITION is 60.2%.

For `O=C1CCCC2(CCN(C(=O)c3cnccn3)CC2)N1`, the INHIBITION is -96.5%.

Regarding `Cc1ccc(C(CNCc2ccncc2)N2CCOCC2)s1` (stereo not given), the INHIBITION was -40.9%.

Turning to `O=C1CNc2ncnc(N3CCN(Cc4cccc(F)c4)CC3)c2N1`, the INHIBITION is listed as -56.6%.

For `Cc1ccsc1CN1C[C@@H]2COC[C@]2(CNC(=O)c2ccco2)C1`, the INHIBITION is reported as 21.9%.

Turning to `OC(CNCCn1cccn1)c1ccc(Br)cc1` (stereo not given), the INHIBITION is -6.84%.

In the case of `CN(C)CC1CSCCCN1C(=O)c1ccc(C(C)(C)C)cc1` (stereo not given), the INHIBITION was found to be 2.97%.

As for `COc1ccc(CCN(C)C2CCCN(Cc3noc(C)n3)C2)cc1` (stereo not given), the INHIBITION is reported as 60.6%.

For the molecule `CCn1c(CN2CCN(CCO)CC2)nc2c(F)cccc21`, the INHIBITION is 10.6%.

As to `CCOc1ccc(C(=O)CCC(=O)N(C)Cc2nc(C)c[nH]2)cc1C`, the INHIBITION is listed as -27.6%.

Regarding `CC(=O)c1cc(CN2C[C@@H](NS(=O)(=O)N(C)C)[C@H](C(C)C)C2)cs1`, the INHIBITION is reported as 32.8%.

In the case of `CCc1nc(CN2CCCN(c3nn4cc(C)nc4s3)CC2)no1`, the INHIBITION is given as -69%.
